Laboratory results taken from PubChem BioAssay.
Calls of active or inactive are those of the source.

Tests used:
[1] = optical density shifts of acrAB sulA E. coli – strain DRC41, OD650, 48 h, E. coli filamentation inducer project, primary screen (AID 1152); conditions: higher = more signal, called active from +8 up or from −8 down;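 note: E. coli MC1000 strain DRC41 lacking acrAB efflux pump and sulA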
[2] = probe aLefty1 binding on compound microarray – biochemical, small-molecule microarray, 635/667 nm fluorescence, primary screen (AID 1153); conditions: higher = more signal;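 note: score merges spot fluorescence with signal-to-noise ratio from the scanned slide images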
[3] = plasmodial surface anion channel blockers, osmotic lysis – cell-based, P. falciparum Indochina, OD700, 1 h, primary screen (AID 1154); conditions: P. falciparum Indochina infected RBC osmotic lysis, higher = more signal, called active from +8 up or from −8 down
[4] = plasmodial surface anion channel blockers, osmotic lysis – cell-based, P. falciparum Indochina, OD700, 2 h, primary screen (AID 1155);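 note: lysis reports solute entry through the parasite surface anion channel PSAC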; conditions: P. falciparum Indochina infected erythrocytes, higher = more signal, called active from +8 up or from −8 down
[5] = changes in parasitized red cell lysis, either direction – P. falciparum Indochina, OD700, 3 h, PSAC antagonist project, primary screen (AID 1156); conditions: P. falciparum-infected erythrocytes, osmotic lysis, higher = more signal, called active from +8 up or from −8 down
[6] = plasmodial surface anion channel blockers, osmotic lysis – cell-based, P. falciparum Indochina, OD700, 18 h, primary screen (AID 1157); conditions: P. falciparum Indochina infected erythrocytes, osmotic lysis OD700, 18 h; higher = more signal, called active from +8 up or from −8 down
[7] = S6 kinase pathway phospho-S6 level changes – cell-based, A549, cytoblot, luminescence, serum-stimulated, primary screen (AID 1158); conditions: 5 h, higher = more signal;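 note: serum-stimulated A549 lung adenocarcinoma cells; signal is phosphorylated S6 detected by cytoblot immunostaining with HRP secondary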
[8] = target: NADPH oxidase 2 (Homo sapiens) (UniProt P04839); test: compounds shifting NOX2 Amplex Red fluorescence – cell-based, HEK293-NOX2, PMA-stimulated, NOX inhibitor project, primary screen (AID 1159); conditions: 45 min, higher = more signal, called active from +8 up or from −8 down; note: test concentration not given here
Sequence of NADPH oxidase 2 (Homo sapiens) (P04839 whole entry, looked up): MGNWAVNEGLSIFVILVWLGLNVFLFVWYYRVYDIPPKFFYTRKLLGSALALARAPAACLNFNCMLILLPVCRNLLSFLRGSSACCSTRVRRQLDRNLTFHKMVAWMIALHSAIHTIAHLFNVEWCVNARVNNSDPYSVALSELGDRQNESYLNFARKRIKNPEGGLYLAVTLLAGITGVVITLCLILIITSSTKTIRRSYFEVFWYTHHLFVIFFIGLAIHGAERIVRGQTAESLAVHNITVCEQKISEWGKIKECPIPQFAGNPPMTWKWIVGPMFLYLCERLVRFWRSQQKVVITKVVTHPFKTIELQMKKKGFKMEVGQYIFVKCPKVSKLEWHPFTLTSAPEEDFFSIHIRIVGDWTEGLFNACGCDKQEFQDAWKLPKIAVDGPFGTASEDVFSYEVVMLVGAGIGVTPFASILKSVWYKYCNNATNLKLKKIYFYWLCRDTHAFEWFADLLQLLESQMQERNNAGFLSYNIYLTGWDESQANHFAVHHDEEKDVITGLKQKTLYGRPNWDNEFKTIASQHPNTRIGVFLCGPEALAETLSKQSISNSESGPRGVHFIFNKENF

[9] = target: NADPH oxidase 4 (Homo sapiens) (UniProt Q9NPH5); test: compounds shifting NOX4 Amplex Red fluorescence – cell-based, HEK293-NOX4, tetracycline-induced, NOX inhibitor project, primary screen (AID 1160); conditions: HEK293-NOX4, Amplex Red H2O2 fluorescence, 45 min; higher = more signal, called active from +8 up or from −8 down
Sequence of NADPH oxidase 4 (Homo sapiens) (Q9NPH5 whole entry, looked up): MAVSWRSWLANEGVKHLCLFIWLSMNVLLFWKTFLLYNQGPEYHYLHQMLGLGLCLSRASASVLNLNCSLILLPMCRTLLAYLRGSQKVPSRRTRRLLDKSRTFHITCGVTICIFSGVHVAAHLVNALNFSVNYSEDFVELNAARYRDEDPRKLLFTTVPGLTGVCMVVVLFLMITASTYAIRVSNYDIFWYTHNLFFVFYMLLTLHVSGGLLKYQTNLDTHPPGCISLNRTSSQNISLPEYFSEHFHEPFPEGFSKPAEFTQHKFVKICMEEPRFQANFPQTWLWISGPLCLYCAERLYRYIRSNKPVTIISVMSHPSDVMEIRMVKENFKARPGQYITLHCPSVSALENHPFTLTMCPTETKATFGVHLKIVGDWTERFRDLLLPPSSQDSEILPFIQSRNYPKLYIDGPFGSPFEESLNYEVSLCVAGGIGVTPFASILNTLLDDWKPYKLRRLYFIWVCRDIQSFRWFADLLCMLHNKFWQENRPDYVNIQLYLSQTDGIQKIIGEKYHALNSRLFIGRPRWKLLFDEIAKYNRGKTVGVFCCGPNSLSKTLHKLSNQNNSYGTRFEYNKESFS

[10] = target: NADPH oxidase 5 (Homo sapiens) (UniProt Q96PH1); test: compounds shifting NOX5 Amplex Red fluorescence – cell-based, HEK293-NOX5, NOX inhibitor project, primary screen (AID 1161); conditions: HEK293-NOX5, ionomycin, 45 min, higher = more signal
Sequence of NADPH oxidase 5 (Homo sapiens) (Q96PH1 whole entry, looked up): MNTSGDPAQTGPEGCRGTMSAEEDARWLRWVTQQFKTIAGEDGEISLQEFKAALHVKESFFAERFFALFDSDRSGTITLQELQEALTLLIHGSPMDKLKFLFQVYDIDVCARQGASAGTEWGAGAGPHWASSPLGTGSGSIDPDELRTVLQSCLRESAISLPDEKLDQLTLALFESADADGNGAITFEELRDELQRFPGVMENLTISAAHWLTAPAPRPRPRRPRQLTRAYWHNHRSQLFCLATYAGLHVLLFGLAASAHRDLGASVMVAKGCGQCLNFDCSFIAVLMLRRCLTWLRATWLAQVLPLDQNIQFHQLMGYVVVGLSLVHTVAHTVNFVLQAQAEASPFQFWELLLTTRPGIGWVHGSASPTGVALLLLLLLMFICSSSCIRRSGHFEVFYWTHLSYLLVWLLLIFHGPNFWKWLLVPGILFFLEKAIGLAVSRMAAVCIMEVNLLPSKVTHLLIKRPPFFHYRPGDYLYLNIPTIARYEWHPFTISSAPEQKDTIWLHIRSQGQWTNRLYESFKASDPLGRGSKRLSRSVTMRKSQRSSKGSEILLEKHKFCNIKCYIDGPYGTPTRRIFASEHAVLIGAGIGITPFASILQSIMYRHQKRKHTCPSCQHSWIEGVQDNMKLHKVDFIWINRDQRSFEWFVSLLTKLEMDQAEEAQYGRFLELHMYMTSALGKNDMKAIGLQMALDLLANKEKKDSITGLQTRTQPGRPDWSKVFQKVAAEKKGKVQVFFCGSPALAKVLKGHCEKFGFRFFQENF

[11] = compound effects on lung adenocarcinoma cell viability – A549, calcein-AM fluorescence, 48 h, basal, profiling panel (AID 1162); conditions: higher = more signal; note: test concentration not given here
[12] = compound effects on differentiated 3T3-L1 adipocyte viability – cell-based, 3T3-L1 adipocytes, calcein-AM fluorescence, 48 h, basal, profiling panel (AID 1163); conditions: 3T3-L1 adipocytes viability, higher = more signal; note: test concentration not given here
[13] = compound effects on hepatocellular carcinoma cell viability – HepG2, calcein-AM fluorescence, 48 h, basal, profiling panel (AID 1164); conditions: higher = more signal; note: test concentration not given here
[14] = compound effects on multiple myeloma cell viability – MM1S, calcein-AM fluorescence, 48 h, basal, profiling panel (AID 1165); conditions: higher = more signal; note: test concentration not given here
[15] = calcein-AM signal in unstimulated myeloma cells – cell-based, calcein-AM fluorescence, 48 h, PK04 Diversity Set, profiling panel (AID 1166); conditions: RPMI8226 myeloma viability, higher = more signal;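 note: cells grown under basal conditions without added stimulus; test concentration not given here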
[16] = JC-1 mitochondrial signal, unstimulated HepG2 cells – cell-based, JC-1 fluorescence, 24 h, 100 nL compound, profiling panel (AID 1167); conditions: HepG2 mitochondrial potential, higher = more signal; note: test concentration not given here
[17] = JC-1 mitochondrial signal, unstimulated adipocytes – cell-based, JC-1 fluorescence, 3T3-L1 adipocytes, 24 h, 100 nL compound, profiling panel (AID 1168); conditions: JC-1 mitochondrial fluorescence, higher = more signal, called active from +8 up or from −8 down; note: test concentration not given here
[18] = JC-1 mitochondrial signal, unstimulated myeloma cells – cell-based, JC-1 fluorescence, RPMI8226, 24 h, 100 nL compound, profiling panel (AID 1169); conditions: JC-1 mitochondrial potential fluorescence, higher = more signal; note: test concentration not given here
[19] = JC-1 mitochondrial signal, unstimulated MM1S myeloma – cell-based, JC-1 fluorescence, 24 h, 100 nL compound, profiling panel (AID 1170); conditions: MM1S mitochondrial potential, higher = more signal; note: test concentration not given here
[20] = resazurin metabolic signal in A549 cells – cell-based, resazurin fluorescence, 24 h, PK04 Diversity Set, profiling panel (AID 1171); conditions: A549 viability, higher = more signal, called active from +8 up or from −8 down; note: test concentration not given here

Structure (SMILES)	z-score [1]	composite z-score [2]	z-score [3]	z-score [4]	z-score [5]	z-score [6]	z-score [7]	z-score [8]	z-score [9]	z-score [10]	z-score [11]	z-score [12]	z-score [13]	z-score [14]	z-score [15]	z-score [16]	z-score [17]	z-score [18]	z-score [19]	z-score [20]
COCCOC(=O)N1C(=O)[C@@]2(c3cc(C#CC4(O)CCCCCC4)ccc31)[C@H](c1ccccc1OCCO)N1[C@H](c3ccccc3)[C@H](c3ccccc3)OC(=O)[C@H]1[C@@H]2C(=O)N1CCCCCCC1	0.499 (inactive)	2.49	0.257 (inactive)	0.755 (inactive)	0.196 (inactive)	0.653 (inactive)	0.119	0.297 (inactive)	0.104 (inactive)	1.13	-0.971	0.723	0.818	-1.45	-1.99	-0.286	0.454 (inactive)	-0.557	-1.34	-0.141 (inactive)
CCOC(=O)C1=CC[C@@H](c2ccccc2Cl)N(S(=O)(=O)c2ccc(C)cc2)[C@H]1c1cccc(OC)c1	-1.44 (inactive)	0.0082	1.23 (inactive)	1.16 (inactive)	0.106 (inactive)	0.362 (inactive)	-0.401	0.78 (inactive)	0.238 (inactive)	0.113	-0.698	-1.56	-0.467	-0.744	0.688	0.405	-1.39 (inactive)	0.702	-0.539	0.219 (inactive)
COC(=O)[C@@]1(CCS(=O)(=O)c2ccccc2)N=C(c2ccc(OCCCO)cc2)O[C@H]1c1ccccc1N=[N+]=[N-]	-0.527 (inactive)	-0.0559	26.9 (active)	22.3 (active)	1.09 (inactive)	3.42 (inactive)	0.819	-1.31 (inactive)	1.02 (inactive)	-1.59	-1.66	0.81	-0.474	-0.746	0.206	0.335	-0.852 (inactive)	-0.687	-0.426	-2.02 (inactive)
CCCC[C@@H]1C[C@H]1[C@@H](NC(=O)Cc1ccccc1)c1ccc(Cl)cc1	-1.71 (inactive)	0.509	1.15 (inactive)	1.03 (inactive)	2.18 (inactive)	1.53 (inactive)	-1.06	-0.795 (inactive)	-0.195 (inactive)	1.88	-1.07	-0.669	-1.9	-3.46	-4.66	-4.92	-1.27 (inactive)	-0.906	-2.89	3.48 (inactive)
CCCCC(O)C1C=CC2C(=O)N(C)C(=O)C2N1Nc1ccccc1 (stereo not given)	-1.37 (inactive)	0.165	-0.242 (inactive)	0.735 (inactive)	0.243 (inactive)	1.17 (inactive)	-1.35	-1.32 (inactive)	-3.48 (inactive)	-2.72	-0.961	-1.89	-0.595	-1.29	-0.419	-1.73	0.64 (inactive)	-0.16	0.402	-0.98 (inactive)
O=C1NC(=O)C2C1C=CC(C(O)c1ccc(F)cc1)N2Nc1ccccn1 (stereo not given)	-1.99 (inactive)	0.0378	1.02 (inactive)	1.23 (inactive)	-0.02 (inactive)	0.753 (inactive)	-0.727	-1.01 (inactive)	-2.92 (inactive)	-2.12	-1.12	-0.182	0.417	-0.416	-0.395	-1.53	-0.311 (inactive)	0.734	0.247	-1.11 (inactive)
O=C1N(Cc2ccccc2)c2ccccc2[C@H]2OC(c3ccc(OCCCO)cc3)=N[C@@]12Cc1ccccc1	-0.456 (inactive)	0.31	28.7 (active)	25.3 (active)	3.25 (inactive)	2.26 (inactive)	0.381	-1.32 (inactive)	-0.641 (inactive)	-1.68	-1.22	1.93	-1.78	-2.75	-4.59	-0.67	1.56 (inactive)	-1.26	-1.66	-2.1 (inactive)
C=C(CCCC)C(=O)CC[C@H](OC(=O)c1cccnc1)c1ccc(CO)o1	-0.348 (inactive)	0.3	2.21 (inactive)	0.101 (inactive)	0.217 (inactive)	0.038 (inactive)	-0.253	1.25 (inactive)	0.532 (inactive)	-0.454	-0.489	-0.175	0.0768	0.187	-0.0395	-1.48	-0.572 (inactive)	-0.577	-0.283	-0.0291 (inactive)
COCCOC(=O)N1C(=O)[C@@]2(c3ccccc31)[C@H](c1ccc(OCCO)cc1)N1[C@H](c3ccccc3)[C@H](c3ccccc3)OC(=O)[C@H]1[C@@H]2C(=O)N1CCN(c2ncccn2)CC1	0.118 (inactive)	0.547	22.1 (active)	6.25 (inactive)	1.4 (inactive)	1.56 (inactive)	0.0018	1.19 (inactive)	0.262 (inactive)	0.618	-0.158	1.39	-0.29	-1.12	-1.12	1.03	0.358 (inactive)	0.1	-1.1	0.345 (inactive)
COCCOC(=O)N1C(=O)[C@@]2(c3cc(C#CCC(C(=O)OC)C(=O)OC)ccc31)[C@H](C(N)=O)[C@H]1C(=O)O[C@H](c3ccccc3)[C@H](c3ccccc3)N1[C@@H]2c1ccc(OCCO)cc1	-0.886 (inactive)	0.146	28.9 (active)	16.1 (active)	-1.71 (inactive)	2.01 (inactive)	-0.275	1.75 (inactive)	1.24 (inactive)	0.515	-0.0635	0.0923	0.103	-2.16	-3.21	-1.47	0.47 (inactive)	-1.09	-1.26	0.214 (inactive)
Cc1ccc(S[C@]2(C(=O)NCC(F)(F)F)CC(=O)N(C3CCCCC3)[C@@H]2c2ccc(CO)cc2)cc1	0.344 (inactive)	0.123	1.58 (inactive)	0.525 (inactive)	0.621 (inactive)	0.157 (inactive)	-0.14	-0.941 (inactive)	0.03 (inactive)	0.192	0.815	0.132	0.844	-1.03	-0.758	1.11	0.466 (inactive)	0.0558	-0.42	-0.0508 (inactive)
CCC[C@@H]1[C@@H](Sc2ccccc2)[C@@H](C(=O)O)[C@H](c2ccc(C)cc2)N1S(=O)(=O)c1ccc(C)cc1	0.086 (inactive)	0.0531	1.44 (inactive)	0.495 (inactive)	-0.892 (inactive)	1 (inactive)	-0.0334	1.82 (inactive)	0.872 (inactive)	1.27	-0.861	-0.571	0.699	0.116	-2.59	-0.772	1.41 (inactive)	-0.134	-1.64	-0.856 (inactive)
CC(C)c1ccc(NN2C(C(O)C(C)C)C=CC3C(=O)N(c4ccccc4)C(=O)C32)cc1 (stereo not given)	-0.671 (inactive)	0.996	1.37 (inactive)	0.83 (inactive)	0.42 (inactive)	1.37 (inactive)	-0.452	-0.862 (inactive)	-4.22 (inactive)	-4.95	-0.149	-0.0009	-0.463	-0.871	-0.542	-0.419	-1.52 (inactive)	-0.692	0.54	-1.28 (inactive)
CCCC[C@H]1OB(O)C[C@H]2C1=C(C)C[C@H]1C(=O)C=CC(=O)[C@H]12	-0.202 (inactive)	-0.06	1.7 (inactive)	0.183 (inactive)	0.816 (inactive)	0.182 (inactive)	-0.0244	-1.12 (inactive)	-1.25 (inactive)	-1.18	-0.252	-1.14	-0.799	-3.35	-3.16	-3.39	-1.24 (inactive)	-0.937	-2.13	-0.443 (inactive)
CCN(CC)c1ccc(N2CC=CC34O[C@@H]5C=CCOC(=O)[C@@H]5[C@H]3C(=O)N(CCCO)[C@@H]4C2=O)cc1 (stereo not given in full)	1.33 (inactive)	0.027	0.246 (inactive)	-0.655 (inactive)	0.649 (inactive)	-1.36 (inactive)	4.3	-0.0266 (inactive)	-0.497 (inactive)	0.785	-0.0867	1.85	-0.244	1.8	0.28	0.432	0.604 (inactive)	0.19	0.536	-0.481 (inactive)
CN(C)C(=O)[C@]1(Cc2ccccc2CN=[N+]=[N-])N=C(c2ccc(OCCCO)cc2)O[C@@H]1c1ccccc1N=[N+]=[N-]	-0.174 (inactive)	0.413	33.2 (active)	30 (active)	2.99 (inactive)	9.81 (active)	-0.0847	-1.25 (inactive)	0.807 (inactive)	-0.474	-0.691	0.287	-0.923	-1.33	-2.16	0.271	2.38 (inactive)	-0.997	-1.29	-1.42 (inactive)
COCCn1c(C(=O)N2CCCC2)cc2c1C[C@H]1CN(C(=O)c3ccccc3)[C@@](Cc3ccccc3)(C(=O)OC)[C@@H]21	-0.91 (inactive)	1.46	1.46 (inactive)	0.103 (inactive)	1.98 (inactive)	1.01 (inactive)	1.09	0.582 (inactive)	-0.6 (inactive)	-3.94	-1.94	-0.239	-0.768	0.0841	-1.37	0.678	-0.416 (inactive)	-0.803	-0.688	-0.0413 (inactive)
CC(C)CNC(=O)[C@@H]1c2ccccc2C(=O)N(C2Cc3ccccc3C2)[C@H]1c1ccc(CO)cc1	1.93 (inactive)	0.0861	3.11 (inactive)	0.693 (inactive)	1.18 (inactive)	0.232 (inactive)	0.0629	0.182 (inactive)	1.12 (inactive)	0.105	2.03	0.319	1.74	0.0933	0.362	3.2	0.228 (inactive)	-0.836	0.00489	0.797 (inactive)
